Source: PubChem BioAssay
Active and inactive are the calls of the source.

Legend:
[1] = test system: PRMT1 (protein arginine N-methyltransferase 1); assay: PRMT1 binders on small-molecule microarrays, primary screen, biochemical, small-molecule microarray, 635 nm fluorescence (AID 1088); conditions: small-molecule microarray binding, higher = more signal;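 also: binding of Prmt1 protein to compounds spotted on small-molecule microarray slides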
[2] = yeast growth modulation, basal conditions, primary screen, YJM789 clinical isolate, OD600, 24 h (AID 1089);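 also: growth of clinical yeast isolate S. cerevisiae YJM 789 seeded 1000 cells per well; test concentration not given here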; conditions: S. cerevisiae YJM789 growth, higher = more signal, called active from +8 up or from −8 down
[3] = fission yeast growth modulation, primary screen, strain 972, OD600, 24 h, no modulator (AID 1090);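 also: basal condition with compound alone and no growth modifier present; test concentration not given here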; conditions: S. pombe 972 growth, higher = more signal, called active from +8 up or from −8 down
[4] = S. cerevisiae growth modulation with rapamycin, primary screen, strain BY4716, OD600, 96 h (AID 1091); conditions: higher = more signal, called active from +8 up or from −8 down; also: test concentration not given here
[5] = target: Torsin-1A-interacting protein 2 (Homo sapiens) (UniProt Q8NFQ8); assay: LULL1 binders on small-molecule microarray, primary screen, cell lysate, human LULL1 lysate, 635/667 nm fluorescence (AID 1092); conditions: hLULL1 lysate binding, 635 nm fluorescence, higher = more signal;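 also: probe is lysate of COS7 cells overexpressing human LULL1; score merges per-feature 667 nm fluorescence with signal-to-noise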
[6] = E. coli growth modulation, two-sided OD650, primary screen, E. coli filamentation project, strain DRC41, 24 h (AID 1093); conditions: OD650, 24 h, higher = more signal, called active from +8 up or from −8 down;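 also: MC1000 strain lacking acrAB efflux and sulA so SOS filamentation is blocked; test concentration not given here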
[7] = small-molecule microarray binders of probe aLefty2, primary screen, biochemical, biotinylated probe, 635/667 nm fluorescence (AID 1094); conditions: higher = more signal;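 also: score merges spot fluorescence near 667 nm with spot signal-to-noise ratio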
[8] = test system: Noggin (protein binding on small-molecule microarray); assay: Noggin binders on small-molecule microarray, primary screen, biochemical, 635/667 nm fluorescence (AID 1095); conditions: 635 nm fluorescence, higher = more signal;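 also: score merges 667 nm feature fluorescence with signal to noise over triplicate slides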
[9] = target: Neurogenic locus notch homolog protein 3 (Homo sapiens) (UniProt Q9UM47); assay: NOTCH3 binders on small-molecule microarray, primary screen, biochemical, 635/667 nm fluorescence (AID 1096); conditions: NOTCH3 binding, 635 nm fluorescence, higher = more signal
[10] = small-molecule microarray binders of probe aEGFR, primary screen, biochemical, biotinylated probe, 635/667 nm fluorescence (AID 1097); conditions: higher = more signal;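 also: probe is a biotinylated anti-EGFR antibody binding compounds printed on slides; score combines fluorescence near 667 nm and signal to noise of each spot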
[11] = test system: Plasmodium falciparum Sir2 (PF13_0152, Sir2A); assay: pfSir2 binders on small-molecule microarrays, primary screen, biochemical, small-molecule microarray, 635 nm fluorescence (AID 1098); conditions: small-molecule microarray binding, fluorescence 635 nm; higher = more signal;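 also: score merges spot fluorescence intensity with its signal-to-noise ratio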
[12] = small-molecule microarray binders of probe aDKK1, primary screen, biochemical, biotinylated probe, 635/667 nm fluorescence (AID 1099); conditions: higher = more signal;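 also: score merges 667nm spot fluorescence with signal to noise across triplicate slides; reference of the scale not given here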
[13] = small-molecule microarray binders of probe aCHRDL2, primary screen, biochemical, biotinylated probe, 635/667 nm fluorescence (AID 1100); conditions: higher = more signal
[14] = splicing luciferase reporter signal modulators, primary screen, spliceosome inhibition project, cell-based, HEK293, splice +/- reporter (AID 1101); conditions: luminescence, 24 h, higher = more signal, called active from +8 up or from −8 down;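 also: HEK293 cells carrying a splicing-competent luciferase reporter gene; test concentration not given here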
[15] = target: Fibroblast growth factor 10 (Homo sapiens) (UniProt O15520); assay: FGF10 binders on small-molecule microarrays, primary screen, biochemical, small-molecule microarray, 635 nm fluorescence (AID 1102); conditions: FGF10 binding, fluorescence 635 nm, higher = more signal
[16] = test system: glycogen synthase kinase-3 (GSK3A per assay name; protocol says GSK3B); assay: GSK3 binders on small-molecule microarrays, primary screen, biochemical, small-molecule microarray, 635 nm fluorescence, GSK3A (AID 1103); conditions: small-molecule microarray binding, fluorescence 635 nm; higher = more signal; also: the record names both GSK3A and GSK3B
[17] = target: Epidermal growth factor receptor (Homo sapiens) (UniProt P00533); assay: EGFR binders on small-molecule microarrays, primary screen, biochemical, small-molecule microarray, 635 nm fluorescence (AID 1104); conditions: EGFR binding, higher = more signal;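 also: score merges 667 nm emission intensity with spot signal to noise over triplicate slides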
[18] = target: Follistatin-related protein 3 (Homo sapiens) (UniProt O95633); assay: FSTL3 binders on small-molecule microarrays, primary screen, biochemical, small-molecule microarray, 635 nm fluorescence (AID 1105); conditions: FSTL3 binding, higher = more signal;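 also: score merges emission near 667 nm and signal to noise per printed spot across three slides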
[19] = target: Dickkopf-related protein 1 (Homo sapiens) (UniProt O94907); assay: DKK1 binders on small-molecule microarrays, primary screen, biochemical, small-molecule microarray, 635 nm fluorescence scan (AID 1106); conditions: DKK1 binding, higher = more signal;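 also: score merges emission near 667 nm with signal to noise over three replicate slides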
[20] = test system: Inhibin beta A chain (activin A); assay: INHBA (activin A) binders on microarrays, primary screen, biochemical, small-molecule microarray, 635 nm fluorescence scan (AID 1107); conditions: small-molecule microarray binding, higher = more signal;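 also: mouse activin A protein probed at 4.33 µg/mL on printed slides; score merges bound-protein fluorescence near 667 nm with spot signal-to-noise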

Chain of Torsin-1A-interacting protein 2 (Homo sapiens) (Q8NFQ8 whole entry, looked up): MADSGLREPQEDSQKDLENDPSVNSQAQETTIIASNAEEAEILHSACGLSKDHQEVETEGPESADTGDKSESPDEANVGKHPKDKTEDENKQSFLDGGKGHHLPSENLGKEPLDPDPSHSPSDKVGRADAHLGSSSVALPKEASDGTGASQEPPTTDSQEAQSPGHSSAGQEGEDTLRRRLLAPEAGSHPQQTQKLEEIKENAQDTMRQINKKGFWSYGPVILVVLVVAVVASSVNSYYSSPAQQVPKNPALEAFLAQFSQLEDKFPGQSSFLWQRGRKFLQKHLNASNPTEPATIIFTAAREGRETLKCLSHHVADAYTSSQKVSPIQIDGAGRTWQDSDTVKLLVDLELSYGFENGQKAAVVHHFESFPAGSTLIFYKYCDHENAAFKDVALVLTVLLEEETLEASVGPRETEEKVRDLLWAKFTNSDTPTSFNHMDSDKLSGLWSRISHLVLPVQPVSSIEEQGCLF
Chain of Epidermal growth factor receptor (Homo sapiens) (P00533 whole entry, looked up): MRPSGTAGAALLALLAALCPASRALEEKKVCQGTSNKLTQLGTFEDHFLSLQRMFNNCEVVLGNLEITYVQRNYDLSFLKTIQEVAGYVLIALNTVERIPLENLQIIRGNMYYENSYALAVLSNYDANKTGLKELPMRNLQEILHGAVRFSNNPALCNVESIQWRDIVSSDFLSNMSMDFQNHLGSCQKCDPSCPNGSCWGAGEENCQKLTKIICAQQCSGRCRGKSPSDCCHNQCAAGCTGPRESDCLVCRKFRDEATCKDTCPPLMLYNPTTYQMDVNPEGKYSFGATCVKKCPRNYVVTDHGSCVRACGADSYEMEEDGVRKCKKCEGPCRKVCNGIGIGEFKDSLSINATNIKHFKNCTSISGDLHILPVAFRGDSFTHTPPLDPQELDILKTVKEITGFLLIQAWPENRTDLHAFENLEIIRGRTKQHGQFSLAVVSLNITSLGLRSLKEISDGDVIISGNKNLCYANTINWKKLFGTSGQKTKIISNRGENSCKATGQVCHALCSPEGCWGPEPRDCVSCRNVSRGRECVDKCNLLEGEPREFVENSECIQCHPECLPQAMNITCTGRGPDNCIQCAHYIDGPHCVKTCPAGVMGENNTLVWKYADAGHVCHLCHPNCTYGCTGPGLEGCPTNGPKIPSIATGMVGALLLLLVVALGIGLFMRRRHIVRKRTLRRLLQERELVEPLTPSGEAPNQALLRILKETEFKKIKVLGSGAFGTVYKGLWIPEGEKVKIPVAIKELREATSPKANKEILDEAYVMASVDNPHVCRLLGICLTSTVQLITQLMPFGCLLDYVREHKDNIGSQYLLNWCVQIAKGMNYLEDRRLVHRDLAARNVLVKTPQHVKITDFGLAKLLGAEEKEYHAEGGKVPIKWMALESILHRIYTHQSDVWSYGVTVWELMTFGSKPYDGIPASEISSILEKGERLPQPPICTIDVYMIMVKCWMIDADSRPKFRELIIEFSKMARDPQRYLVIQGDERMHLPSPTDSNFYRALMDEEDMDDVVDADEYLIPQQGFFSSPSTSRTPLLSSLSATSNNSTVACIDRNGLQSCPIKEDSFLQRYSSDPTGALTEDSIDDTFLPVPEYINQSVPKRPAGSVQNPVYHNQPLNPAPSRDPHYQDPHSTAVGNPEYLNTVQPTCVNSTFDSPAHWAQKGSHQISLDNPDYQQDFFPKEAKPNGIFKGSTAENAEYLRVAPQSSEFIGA
Chain of Dickkopf-related protein 1 (Homo sapiens) (O94907 whole entry, looked up): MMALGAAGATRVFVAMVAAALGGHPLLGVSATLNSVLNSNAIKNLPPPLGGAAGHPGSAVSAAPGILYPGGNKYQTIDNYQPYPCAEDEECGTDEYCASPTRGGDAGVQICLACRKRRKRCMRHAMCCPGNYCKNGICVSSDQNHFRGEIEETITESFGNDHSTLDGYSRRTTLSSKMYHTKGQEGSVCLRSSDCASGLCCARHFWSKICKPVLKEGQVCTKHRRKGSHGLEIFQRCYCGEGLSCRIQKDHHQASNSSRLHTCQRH
Chain of Neurogenic locus notch homolog protein 3 (Homo sapiens) (Q9UM47 whole entry, looked up): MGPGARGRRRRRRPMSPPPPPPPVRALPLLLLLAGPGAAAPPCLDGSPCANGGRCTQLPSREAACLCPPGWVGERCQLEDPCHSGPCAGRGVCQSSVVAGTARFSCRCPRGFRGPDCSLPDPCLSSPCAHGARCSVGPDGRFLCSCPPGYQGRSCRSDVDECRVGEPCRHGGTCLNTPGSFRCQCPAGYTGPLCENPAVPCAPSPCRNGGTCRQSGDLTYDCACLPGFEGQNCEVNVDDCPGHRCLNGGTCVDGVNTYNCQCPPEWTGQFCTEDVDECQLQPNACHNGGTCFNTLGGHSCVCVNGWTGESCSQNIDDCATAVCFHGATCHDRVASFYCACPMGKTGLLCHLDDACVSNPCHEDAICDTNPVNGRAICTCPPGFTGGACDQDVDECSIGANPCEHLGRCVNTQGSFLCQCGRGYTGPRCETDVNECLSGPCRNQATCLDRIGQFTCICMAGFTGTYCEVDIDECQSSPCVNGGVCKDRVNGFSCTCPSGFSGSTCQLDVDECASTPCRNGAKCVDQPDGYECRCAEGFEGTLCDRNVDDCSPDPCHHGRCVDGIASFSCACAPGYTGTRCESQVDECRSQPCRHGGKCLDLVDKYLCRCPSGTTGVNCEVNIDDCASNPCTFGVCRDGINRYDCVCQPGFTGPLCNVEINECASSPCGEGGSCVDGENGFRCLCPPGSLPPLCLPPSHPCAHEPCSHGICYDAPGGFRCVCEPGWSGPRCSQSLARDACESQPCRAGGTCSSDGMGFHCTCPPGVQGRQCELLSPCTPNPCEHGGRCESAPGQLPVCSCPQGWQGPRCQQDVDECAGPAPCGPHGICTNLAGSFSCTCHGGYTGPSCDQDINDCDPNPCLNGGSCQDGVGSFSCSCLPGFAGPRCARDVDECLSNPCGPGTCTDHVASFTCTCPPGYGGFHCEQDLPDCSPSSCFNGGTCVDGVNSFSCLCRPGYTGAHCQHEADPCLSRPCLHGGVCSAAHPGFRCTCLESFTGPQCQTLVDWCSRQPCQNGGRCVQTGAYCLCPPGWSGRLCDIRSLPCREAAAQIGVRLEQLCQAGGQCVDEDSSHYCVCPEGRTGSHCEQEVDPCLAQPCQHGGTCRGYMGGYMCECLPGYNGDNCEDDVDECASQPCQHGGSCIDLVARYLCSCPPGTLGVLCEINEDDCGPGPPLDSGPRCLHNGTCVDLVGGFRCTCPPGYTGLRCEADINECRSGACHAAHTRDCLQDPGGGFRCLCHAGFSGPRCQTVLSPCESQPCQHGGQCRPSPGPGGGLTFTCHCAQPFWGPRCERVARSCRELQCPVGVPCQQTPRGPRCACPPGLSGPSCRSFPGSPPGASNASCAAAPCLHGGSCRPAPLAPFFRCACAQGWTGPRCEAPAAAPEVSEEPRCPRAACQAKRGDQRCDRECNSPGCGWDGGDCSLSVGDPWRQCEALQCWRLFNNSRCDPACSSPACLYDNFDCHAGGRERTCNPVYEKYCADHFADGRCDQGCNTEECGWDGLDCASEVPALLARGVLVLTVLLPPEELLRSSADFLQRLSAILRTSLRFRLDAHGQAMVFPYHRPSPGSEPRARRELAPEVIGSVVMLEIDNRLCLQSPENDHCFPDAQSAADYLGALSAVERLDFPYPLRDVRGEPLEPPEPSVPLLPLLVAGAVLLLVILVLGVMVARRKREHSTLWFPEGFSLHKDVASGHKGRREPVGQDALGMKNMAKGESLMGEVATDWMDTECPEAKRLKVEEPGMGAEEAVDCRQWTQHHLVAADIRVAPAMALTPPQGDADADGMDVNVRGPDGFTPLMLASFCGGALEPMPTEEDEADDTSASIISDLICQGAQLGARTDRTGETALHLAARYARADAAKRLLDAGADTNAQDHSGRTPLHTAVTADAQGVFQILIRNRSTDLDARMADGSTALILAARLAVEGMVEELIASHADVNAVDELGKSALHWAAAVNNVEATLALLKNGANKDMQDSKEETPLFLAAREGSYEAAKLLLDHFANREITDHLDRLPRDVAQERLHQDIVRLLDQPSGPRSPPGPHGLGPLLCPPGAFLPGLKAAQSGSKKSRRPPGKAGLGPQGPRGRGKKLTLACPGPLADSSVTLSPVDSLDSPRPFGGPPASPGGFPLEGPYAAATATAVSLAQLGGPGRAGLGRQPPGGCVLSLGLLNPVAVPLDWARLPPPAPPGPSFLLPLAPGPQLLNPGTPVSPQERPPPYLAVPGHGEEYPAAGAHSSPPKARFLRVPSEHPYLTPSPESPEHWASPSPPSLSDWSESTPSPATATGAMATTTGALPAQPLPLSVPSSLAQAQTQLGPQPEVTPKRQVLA
Chain of Fibroblast growth factor 10 (Homo sapiens) (O15520 whole entry, looked up): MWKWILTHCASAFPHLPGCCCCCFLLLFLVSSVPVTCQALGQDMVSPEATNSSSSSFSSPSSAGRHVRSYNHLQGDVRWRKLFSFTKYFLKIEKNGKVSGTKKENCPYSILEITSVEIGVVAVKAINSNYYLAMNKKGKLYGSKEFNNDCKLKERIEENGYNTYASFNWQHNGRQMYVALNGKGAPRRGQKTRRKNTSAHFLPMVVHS
Chain of Follistatin-related protein 3 (Homo sapiens) (O95633 whole entry, looked up): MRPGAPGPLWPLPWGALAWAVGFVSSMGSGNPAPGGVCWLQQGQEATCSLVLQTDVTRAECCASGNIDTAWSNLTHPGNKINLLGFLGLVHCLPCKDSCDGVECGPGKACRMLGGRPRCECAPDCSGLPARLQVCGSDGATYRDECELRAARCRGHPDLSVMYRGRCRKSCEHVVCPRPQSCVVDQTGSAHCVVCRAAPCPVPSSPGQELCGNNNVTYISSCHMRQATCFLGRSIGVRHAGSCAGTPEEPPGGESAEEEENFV

Row | Structure (SMILES) | composite z-score [1] | z-score [2] | z-score [3] | z-score [4] | composite z-score [5] | z-score [6] | composite z-score [7] | composite z-score [8] | composite z-score [9] | composite z-score [10] | composite z-score [11] | composite z-score [12] | composite z-score [13] | z-score [14] | composite z-score [15] | composite z-score [16] | composite z-score [17] | composite z-score [18] | composite z-score [19] | composite z-score [20]
1 | CCCCN1CC=CC23O[C@@H]4/C=C\CCCOC(=O)C4[C@H]2C(=O)N(C(CO)C(C)C)[C@@H]3C1=O (stereo not given in full) | -0.385 | 0.383 (inactive) | -0.74 (inactive) | 0.0577 (inactive) | 0.601 | -0.714 (inactive) | -0.165 | -0.21 | -0.754 | 0.371 | -0.459 | -0.277 | -0.179 | 0.558 (inactive) | -0.138 | -0.115 | 0.183 | -0.436 | 0.323 | 1.21
2 | C=CCC(OC(C)=O)[C@@H]1[C@@H](N(Cc2cccc3ccccc23)C(=O)c2ccc(-c3ccccc3)cc2)c2cc(OCCCO)ccc2N1C(=O)Cc1ccc2ccccc2c1 (stereo not given in full) | 0.157 | -0.616 (inactive) | 0.072 (inactive) | -0.26 (inactive) | 0.893 | -0.741 (inactive) | -0.145 | -0.109 | 0.397 | -0.112 | -0.121 | -0.0459 | 0.428 | -1.08 (inactive) | -0.179 | -0.328 | -0.0303 | 0.228 | -0.624 | 0.45
3 | O=C1O[C@H](c2ccccc2)[C@H](c2ccccc2)N2[C@H]1[C@@H](C(=O)N1CCN(c3ncccn3)CC1)[C@]1(C(=O)Nc3ccc(C#CCCO)cc31)[C@H]2c1ccc(O)cc1 | 0.738 | 0.515 (inactive) | -0.443 (inactive) | 1.18 (inactive) | 2.92 | -0.778 (inactive) | -0.0784 | 0.283 | 0.504 | -0.004 | 0.772 | -0.238 | 0.422 | -0.057 (inactive) | 1.06 | -0.906 | 0.397 | 0.0936 | 0.359 | -0.0667
4 | COC(=O)[C@@]1(Cc2ccccc2)[C@H]2c3cc(C(=O)N(C)C)n(CCSC(=N)N)c3C[C@H]2CN1C(=O)c1ccccc1 | 0.265 | 0.485 (inactive) | 1.12 (inactive) | 0.102 (inactive) | 2.05 | -0.0906 (inactive) | 0.169 | -0.699 | -0.0995 | -0.112 | 1.16 | 0.743 | 1 | 0.61 (inactive) | -0.315 | -0.102 | -0.649 | -0.406 | -1.49 | 1.01
5 | O=C1C2C=CC(C(O)c3cccs3)N(Nc3ccc([N+](=O)[O-])cc3)C2C(=O)N1c1ccccc1 (stereo not given) | 0.32 | -0.198 (inactive) | 1.14 (inactive) | 1.88 (inactive) | 2.98 | -0.0849 (inactive) | -0.0636 | -0.13 | 0.788 | -0.0947 | 0.672 | 0.352 | 0.25 | 1.15 (inactive) | 0.534 | 0.684 | 0.346 | 0.393 | 0.21 | 0.796
6 | COc1ccc(CCNC(=O)[C@@H]2c3ccccc3C(=O)N(Cc3ccccc3OC)[C@H]2c2ccc(CO)cc2)cc1 | 1.53 | -1.23 (inactive) | 0.294 (inactive) | -0.323 (inactive) | 2.62 | -0.1 (inactive) | -0.172 | 0.0564 | 0.852 | -0.105 | 1.1 | -0.381 | 0.508 | 0.295 (inactive) | 0.454 | 0.931 | 0.0744 | 0.172 | 0.0163 | 0.414
7 | COCCCNC(=O)[C@@]1(Sc2ccc(C)cc2)CC(=O)N(Cc2ccccc2C(F)(F)F)[C@@H]1c1ccc(CO)cc1I | 0.242 | -0.394 (inactive) | -1.05 (inactive) | 0.461 (inactive) | 1.08 | 0.217 (inactive) | 0.0245 | -2.51 | -1.4 | -0.203 | 0.284 | 0.583 | 1.07 | -0.411 (inactive) | -1.02 | -0.981 | -1.44 | -1.73 | -0.831 | 1.02
8 | C=CCC(OC(C)=O)[C@@H]1[C@@H](N(Cc2cccc3ccccc23)C(=O)Cc2ccc(OC)cc2)c2cc(OCCCO)ccc2N1C(=O)c1ccc2ccccc2c1 (stereo not given in full) | 1.14 | -1.12 (inactive) | 0.098 (inactive) | -1.35 (inactive) | 1.06 | 1.1 (inactive) | -0.0042 | 0.115 | 0.373 | -0.0967 | 0.0596 | 0.0644 | 0.256 | -1.68 (inactive) | 0.045 | -0.344 | 0.0359 | 0.627 | 0.234 | 1.35
9 | COCCOC(=O)N1C(=O)[C@@]2(c3cc(C#CCC(C(=O)OC)C(=O)OC)ccc31)[C@H](C(=O)Nc1nc3ccccc3s1)[C@H]1C(=O)O[C@H](c3ccccc3)[C@H](c3ccccc3)N1[C@@H]2c1ccc(OCCO)cc1 | 1.54 | 1.74 (inactive) | 0.657 (inactive) | 2.14 (inactive) | 1.43 | 1.43 (inactive) | 0.483 | 1.89 | 1.05 | 0.232 | 0.659 | 0.0831 | 0.164 | 0.0491 (inactive) | 1.48 | 1.32 | 1.03 | 1 | 1.04 | 0.286
10 | COCCOC(=O)N1C(=O)[C@@]2(c3cc(C#CCCO)ccc31)[C@H](c1ccc(OCCO)cc1)N1[C@H](c3ccccc3)[C@H](c3ccccc3)OC(=O)[C@H]1[C@@H]2C(=O)N1CCCCCCC1 | 1.54 | 0.869 (inactive) | 0.277 (inactive) | 3.69 (inactive) | 2.82 | -0.405 (inactive) | 1.62 | 1.49 | 1.04 | 0.611 | 1.23 | 2.43 | 1.51 | 0.458 (inactive) | 1.25 | 1.32 | 1.32 | 1.54 | 1.85 | 1.73
